ELG1 repair inh: blocks ELG1-dependent DNA repair in HEK293T cells. Potency, µM (series often up to 46.1 µM), for inactives: at the highest dose activity change, negative = inhibition, most hits filed as inhibitors. AID 504467. HEK293T ELG1-luciferase reporter, luminescence, 16 h; DNA damage induced by 5-fluorouridine. hit rate 2.3% among 330,000; note: nearly all actives have a fitted effect of over 55% in size
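In this reporter screen, reduction of luminescence relative to DMSO vehicle indicated activity. Compounds and 5-fluorouridine were added together to 2,000 cells per well, incubated for 16 hr at 37 °C, then developed with ONE-Glo.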
ALOX12 inh: inhibitors of human 12S-lipoxygenase ALOX12; P18054; purified 12hLO, xylenol orange hydroperoxide absorbance; Potency, µM (highest dose often 108 µM), for inactives: top-dose activity change, negative = inhibition, usual class: inhibitors; hit rate 1.1% among 580,000; AID 1671190
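Purified human 12hLO (150 nM final) in 25 mM Hepes, 0.01% Triton X-100, pH 7.0 was preincubated 15 min at room temperature with compound. Then 40 uM arachidonic acid was added, 30 min. Hydroperoxide was read by Fe-XO absorbance ratio 573/405 nm.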
DT40 TDP1 CPT: DT40-hTDP1 cell growth loss with CPT; hit rate 12% among 420,000; Potency, µM (top dose mostly 46.2 µM), without a hit: at the top dose activity change, negative = growth inhibition, actives largely listed as inhibitors; chicken DT40 Tdp1-/-;hTDP1 cells + 20 nM CPT, ATP luminescence, 48 h; AID 686979; note: nearly all actives have a fitted effect of over 55% in size
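Chicken DT40 Tdp1-/- cells stably complemented with human TDP1 were seeded at 400 cells/well in medium containing 20 nM camptothecin, exposed to pin-transferred compounds, and grown at 37 °C for at least 48 hr. Viability was read as ATP luminescence.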
Gal4-VP16 FLuc: counter-screen for ROR gamma inhibitors: Gal4-VP16 reporter; Drosophila S2 Gal4-VP16 UAS-luciferase, luminescence, 20 h; Potency, µM (titrated, usually from 53.6 µM), for inactives: top-dose activity, negative = inhibition, usual class: inhibitors; hit rate 3.5% among 310,000; AID 2546;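 note: Gal4-VP16 expression switched on by copper sulfate through the metallothionein promoter; nearly all actives have a fitted effect of over 50% in size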
TDP1 cell noCPT: qHTS for Inhibitors of human tyrosyl-DNA phosphodiesterase 1 (TDP1): qHTS in cells in absence of CPT. DT40 Tdp1-/- hTDP1 cells, no CPT, ATP luminescence, 48 h. Potency, µM (titrated, usually from 46.2 µM), inactives show at the top dose activity change, negative = growth inhibition, actives largely listed as inhibitors. hit rate 15% among 420,000. AID 686978, 2013; note: nearly all actives have a fitted effect of over 55% in size
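Seeded 400 DT40-hTDP1 cells/well (vehicle DMSO, no 20 nM CPT); pinned compounds; ≥48 hr at 37 °C; CellTiter-Glo luminescence as viability measure.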
RORg inh: blocks mouse ROR gamma transcriptional activity; P51450; Drosophila S2 Gal4-RORgamma UAS-luciferase reporter, 20 h; Potency, µM (series often up to 53.6 µM), for inactives: at the top dose activity change, negative = inhibition, actives largely listed as inhibitors; hit rate 5.4% among 310,000; AID 2551; note: nearly all actives have a fitted effect of over 60% in size
Target sequence (P51450 whole entry, looked up, the tested form may be a part): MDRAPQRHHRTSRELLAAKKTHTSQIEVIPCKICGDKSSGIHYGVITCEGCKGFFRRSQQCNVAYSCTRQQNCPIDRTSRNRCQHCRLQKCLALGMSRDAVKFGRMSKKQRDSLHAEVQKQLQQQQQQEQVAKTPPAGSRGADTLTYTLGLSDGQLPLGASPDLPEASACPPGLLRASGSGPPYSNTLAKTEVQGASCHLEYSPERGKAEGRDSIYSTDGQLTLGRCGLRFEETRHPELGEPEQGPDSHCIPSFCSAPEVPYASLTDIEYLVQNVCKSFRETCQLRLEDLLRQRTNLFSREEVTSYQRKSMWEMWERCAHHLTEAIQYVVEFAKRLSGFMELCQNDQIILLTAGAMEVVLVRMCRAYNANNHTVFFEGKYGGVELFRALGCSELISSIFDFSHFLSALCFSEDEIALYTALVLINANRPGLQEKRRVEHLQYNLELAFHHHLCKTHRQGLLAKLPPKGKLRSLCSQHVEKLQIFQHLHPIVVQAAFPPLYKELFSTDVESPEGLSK
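Stably transfected Drosophila Schneider cells are the test system, with ROR gamma fused to Gal4 and luciferase under UAS control; luminescence is read after 20 hr of 700 uM copper sulfate induction at ambient temperature.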
Numbers without * were called inactive; [ ] = remark or other dose. Compounds with a hit are over-represented: about 15% of the library has one in this group of screens. Calls come from the whole dose curve; as a rule, active = well fitted curve in the direction sought with a large enough effect; inconclusive = small, poorly fitted or top-dose-only effect, or another doubt; inactive = no such curve, though single readings can be large; an effect the other way counts as inactive or inconclusive. % is set by controls: 0 for no effect and ±100 for the full control effect; potency is the fitted concentration of half-maximal effect.

What do the screens show for `Cc1cccc(CSc2cccc3cccnc23)c1`?
ELG1 repair inh: inconclusive; ALOX12 inh: 1%; DT40 TDP1 CPT: 4.1µM*; Gal4-VP16 FLuc: 7.9µM*; TDP1 cell noCPT: 3.7µM*; RORg inh: 4.5µM*

What do the screens show for `Cc1cccc(-c2nnn3c2nc(NCCc2ccc(S(N)(=O)=O)cc2)c2ccccc23)c1`?
ELG1 repair inh: 2.6µM*; ALOX12 inh: inconclusive; DT40 TDP1 CPT: 15µM*; Gal4-VP16 FLuc: inconclusive; TDP1 cell noCPT: 16µM*; RORg inh: inconclusive

How did CC(C)NC(=O)c1ccccc1CSc1nc2ccccc2o1 do in these assays?
ALOX12 inh: -26%

Results for COc1cc(C(=O)NCc2cccnc2)ccc1OCC(=O)Nc1cccc(C(F)(F)F)c1 ?
ELG1 repair inh: -20%; ALOX12 inh: 6%; DT40 TDP1 CPT: 5.2µM*; TDP1 cell noCPT: 3.7µM*

Results for CC(C)(C)C(=O)N(CCN(C(=O)C(C)(C)C)c1ccccc1)c1ccccc1 ?
ELG1 repair inh: -3%; ALOX12 inh: 18%; DT40 TDP1 CPT: inconclusive; Gal4-VP16 FLuc: 17%; TDP1 cell noCPT: inconclusive; RORg inh: -7%

What do the screens show for `COc1ccc(C2=NN(C(=O)CN3CCc4ccccc4C3)C(c3ccco3)C2)cc1` (configuration not stated)?
ALOX12 inh: -22%

What do the screens show for `Cc1cc(C)c(NC(=O)c2cc(=O)c3ccccc3o2)c(Cl)c1`?
ALOX12 inh: 5%

How did O=C(NC1CC1)c1ccc2c(Cl)c3c(nc2c1)CCCC3 do in these assays?
ELG1 repair inh: -14%; ALOX12 inh: -4%; DT40 TDP1 CPT: inconclusive; Gal4-VP16 FLuc: inconclusive; TDP1 cell noCPT: inconclusive; RORg inh: inconclusive

What do the screens show for `COc1ccc2c(c1OC)OCC(c1ccc(OC)c(OC)c1OC)C2` (configuration not stated)?
DT40 TDP1 CPT: 6%; Gal4-VP16 FLuc: -4%; TDP1 cell noCPT: -9%; RORg inh: -11%

What do the screens show for `CCc1ccc(CCN2C(=O)c3ccccc3C2=O)nc1`?
ELG1 repair inh: inconclusive; ALOX12 inh: 4%; DT40 TDP1 CPT: -3%; Gal4-VP16 FLuc: -17%; TDP1 cell noCPT: 0%; RORg inh: 0%

How did CCOC(=O)c1oc2ccccc2c1NC(=O)c1ccc2c(c1)OCO2 do in these assays?
ELG1 repair inh: 0%; ALOX12 inh: -1%; DT40 TDP1 CPT: -19%; Gal4-VP16 FLuc: -8%; TDP1 cell noCPT: -23%; RORg inh: -6%

What do the screens show for `CSc1nnc(-c2ccccc2NC(=O)c2ccc(C)c(S(=O)(=O)N3CCCCCC3)c2)o1`?
ALOX12 inh: 3%

Results for CCCCC(=O)OC1=C(C(=O)c2ccccc2)N(CC)S(=O)(=O)c2ccccc21 ?
ALOX12 inh: -18%; DT40 TDP1 CPT: 21µM*; TDP1 cell noCPT: 7.3µM*

How did Cc1ccccc1OCC(O)CN1CCN(CCN2C(=O)c3cccc4cccc(c34)C2=O)CC1 (configuration not stated) do in these assays?
ELG1 repair inh: 23µM*; ALOX12 inh: -20%; DT40 TDP1 CPT: inconclusive; Gal4-VP16 FLuc: -20%; TDP1 cell noCPT: inconclusive; RORg inh: -10%

What do the screens show for `Cc1cc(/C=N/NC(N)=S)c(C)n1-c1ccc(Br)cc1`?
ELG1 repair inh: inconclusive; ALOX12 inh: inconclusive; DT40 TDP1 CPT: 2.9µM*; Gal4-VP16 FLuc: -2%[10 µM]; TDP1 cell noCPT: 8.2µM*; RORg inh: 0.56µM*

What do the screens show for `CCCOc1ccc(F)cc1-c1cc(C(=O)NCc2ccc(C(F)(F)F)cc2)[nH]n1`?
DT40 TDP1 CPT: inconclusive; TDP1 cell noCPT: 16µM*

Results for COc1cccc2sc(N(CCCN(C)C)C(=O)c3sc4ccccc4c3Cl)nc12 ?
ELG1 repair inh: 2%; ALOX12 inh: inconclusive; DT40 TDP1 CPT: inconclusive; Gal4-VP16 FLuc: -26%; TDP1 cell noCPT: 18µM*; RORg inh: -30%

What do the screens show for `CC[C@H]1C(c2cccc(Cl)c2)=NN(c2ccccc2)[C@@H]1CO`?
Gal4-VP16 FLuc: 32µM*; RORg inh: inconclusive

What do the screens show for `CN1CCN(c2ncc3nc(CCc4ccccc4)c(=O)n(C)c3n2)CC1`?
ALOX12 inh: inconclusive; DT40 TDP1 CPT: 23µM*; Gal4-VP16 FLuc: 24%; TDP1 cell noCPT: inconclusive; RORg inh: 11%

How did Cc1cccc(N2CCN(C(=O)CCn3c(=S)[nH]c4cc5c(cc4c3=O)OCO5)CC2C)c1 (configuration not stated) do in these assays?
ELG1 repair inh: 10µM*; ALOX12 inh: 2%; DT40 TDP1 CPT: 16µM*; Gal4-VP16 FLuc: 6%; TDP1 cell noCPT: 23µM*; RORg inh: 11%

What do the screens show for `N#Cc1ccc(-c2nc3ccc(Cl)cn3c2Cc2ccccc2C(F)(F)F)cc1`?
ALOX12 inh: -65%; DT40 TDP1 CPT: inconclusive; TDP1 cell noCPT: inconclusive

What do the screens show for `COc1ccccc1-c1ccc2c(c1)C(C)(Cc1ccccc1C#N)C(=O)N2` (configuration not stated)?
ALOX12 inh: -1%; DT40 TDP1 CPT: 21µM*; TDP1 cell noCPT: inconclusive

What do the screens show for `CC(C)c1ccc(/C=C2\SC(=O)N(CC(=O)NCCCn3ccnc3)C2=O)cc1`?
ELG1 repair inh: inconclusive; ALOX12 inh: -10%; DT40 TDP1 CPT: inconclusive; Gal4-VP16 FLuc: inconclusive; TDP1 cell noCPT: 15µM*; RORg inh: inconclusive

What do the screens show for `Cc1nn(-c2nc3ccccc3[nH]2)c(=O)c2ccccc12`?
ELG1 repair inh: inconclusive; ALOX12 inh: 21%; DT40 TDP1 CPT: 1.8µM*; Gal4-VP16 FLuc: 0.32µM*; TDP1 cell noCPT: 2.1µM*; RORg inh: 0.18µM*

What do the screens show for `COc1cccc(CN2Cc3nc(-c4cc(Cl)ccc4OC)ccc3OCC2=O)c1`?
ALOX12 inh: 0%[176 µM]

How did CCN(C(=O)Cc1nc(-c2cccs2)oc1C)c1ccc(F)cc1 do in these assays?
ALOX12 inh: 38%

Assay outcomes (PubChem)
